# GALC G270D act: enhancers of human galactocerebrosidase G270D mutant activity in cells | Potency, µM (doses to about 57.5 µM), actives largely listed as activators | 145M-Twi-hGALC-G270D cells (Twitcher mouse brain line with human GALC G270D), HMU-beta-Gal fluorescence, 48 h | 45,000 tested, 0.1% active | P54803; note: potency is the fitted concentration of half-maximal effect; 0% is about no effect; nearly all actives have a fitted effect of over 65% in size
#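 Live 145M-Twi cells (Twitcher mouse brain-derived, GALC-null) stably expressing human GALC-G270D, with a wild-type GALC line, were compound-treated. Residual GALC activity was then read as fluorescence from 0.1 mM final HMU-β-gal at pH 5.2; higher signal means activation.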
# FH mod: Identification of activators of human fumarate hydratase by quantitative high-throughput screening; Fumarate hydratase, mitochondrial (Homo sapiens), P07954; FH coupled MDH/diaphorase resazurin fluorescence, 15 min; Potency, µM (doses to about 79.9 µM), inactives show top-dose activity change, negative = inhibition, most hits filed as inhibitors; 54,000 tested, 0.22% active; note: potency is the fitted concentration of half-maximal effect; % is set by controls: 0 for no effect and ±100 for the full control effect; the screen sought activators but most active calls are inhibition curves; nearly all actives have a fitted effect of over 45% in size
# NTMT1 inh: NTMT1 methyltransferase inhibition. Q9BV86. NTMT1 MTase-Glo SAH luminescence, purified enzyme. Potency, µM (titrated, usually from 114 µM), for the others: at the highest dose activity change, negative = inhibition, usual class: inhibitors. 59,000 tested, 2.5% active. AID 1645870;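 note: potency is the fitted concentration of half-maximal effect; plate controls were DMSO vehicle for no effect and no enzyme for full effect; nearly all actives have a fitted effect of over 65% in size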
# GALK inh: inhibitors of human galactokinase (GALK). 44,000 tested, under 10 active. recombinant GALK, Kinase-Glo ATP luminescence, 1 h. Potency, µM (series often up to 57.5 µM), inactives show at the top dose activity, negative = inhibition, hits mostly inhibitors. P51570;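 note: plate controls were full GALK reaction for no effect and reaction lacking GALK for full effect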
#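 Luminescent ATP-depletion readout (Kinase-Glo Plus, 10 min) after 1 h RT reaction of 5 nM GALK, 35 uM ATP, 100 uM galactose, pH 8.0 HEPES buffer. Decreased kinase activity scored as inhibition.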
# PTAP-TSG101 blk: TSG101-PTAP interaction inhibition, HIV-1 budding; Q99816; Potency, µM (series often up to 115 µM), most hits filed as inhibitors; 44,000 tested, under 10 active; Fluorescence polarization, FITC-PTAP peptide/Tsg101, 20 min; AID 1347069; note: potency is the fitted concentration of half-maximal effect; 0% is about no effect
#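 FITC-labeled PTAP peptide (50 nM final) binding to Tsg101 binding domain (10 uM final) read by fluorescence polarization after 20 min at r.t. in HEPES pH 7.5 buffer. Actives by CRC class, <25 µM.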
# B2AR arrestin ag: agonists recruiting beta-arrestin to human beta2-adrenergic receptor; 44,000 tested, under 10 active; P07550; Potency, µM (titrated, usually from 46.1 µM), actives largely listed as activators; HTLA Tango cells, beta-arrestin recruitment, luciferase luminescence, 18 h;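 note: potency is the fitted concentration of half-maximal effect; 0% = DMSO and full agonism = EC100 isoproterenol or metaproterenol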
#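 Ligand-induced beta-arrestin recruitment to recombinant beta2-AR is measured via a tTA-driven luciferase reporter in Tango cells after 18 hr compound exposure at 37 degrees C. Concentrations span up to 46 microM.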
# USP2 K63 confirm: USP2a inhibition confirmed on K63 diubiquitin | shares compounds with NTMT1 inh | USP2 cleavage of DiUb K63-3IQF, fluorescence kinetic | 30 tested, 80% active | Potency, µM (series often up to 57.5 µM), for inactives: top-dose activity change, negative = inhibition, hits mostly inhibitors
# Target sequence (O75604 whole entry, looked up): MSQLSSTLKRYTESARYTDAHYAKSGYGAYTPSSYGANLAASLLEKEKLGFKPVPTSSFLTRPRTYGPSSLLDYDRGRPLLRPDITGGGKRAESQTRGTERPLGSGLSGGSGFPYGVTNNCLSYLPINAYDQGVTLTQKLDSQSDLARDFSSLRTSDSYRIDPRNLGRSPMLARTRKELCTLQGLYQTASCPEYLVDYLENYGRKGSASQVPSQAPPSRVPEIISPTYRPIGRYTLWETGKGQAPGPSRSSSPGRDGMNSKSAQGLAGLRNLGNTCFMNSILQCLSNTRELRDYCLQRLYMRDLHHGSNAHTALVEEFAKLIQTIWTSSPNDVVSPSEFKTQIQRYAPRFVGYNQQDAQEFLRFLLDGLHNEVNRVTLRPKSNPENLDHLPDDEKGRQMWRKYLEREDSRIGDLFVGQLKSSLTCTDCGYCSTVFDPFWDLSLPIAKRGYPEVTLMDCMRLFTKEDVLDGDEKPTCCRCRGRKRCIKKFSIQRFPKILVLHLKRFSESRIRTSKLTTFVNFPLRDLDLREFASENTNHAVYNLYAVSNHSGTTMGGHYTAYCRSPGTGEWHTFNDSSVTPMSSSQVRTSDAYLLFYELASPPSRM
# Casp6 inh: caspase-6 inhibition, USP2a inhibitor counterscreen | shares compounds with NTMT1 inh | Caspase 6 enzyme, Caspase-Glo 6 luminescence | activity change, negative = inhibition, % at 46.1 µM | 30 tested, under 10 active
# NNMT inh: blocks human NNMT methyltransferase; NNMT MTase-Glo luminescence, SAH detection; 120 tested, 10% active; Potency, µM (doses to about 57.1 µM), without a hit: at the highest dose activity, negative = inhibition, actives largely listed as inhibitors; AID 1645878; shares compounds with NTMT1 inh
# * = called active by the depositor; i = inactive; ? = inconclusive; · = no result shown; ! = a repeat was not active; [ ] = another dose, or the depositor's remark. The full list was thinned out, with hits kept by preference. Calls come from the whole dose curve; as a rule, active = well fitted curve in the direction sought with a large enough effect; inconclusive = small, poorly fitted or top-dose-only effect, or another doubt; inactive = no such curve, though single readings can be large; an effect the other way counts as inactive or inconclusive.
SMILES,GALC G270D act,FH mod,NTMT1 inh,GALK inh,PTAP-TSG101 blk,B2AR arrestin ag,others
Cc1cc(F)ccc1S(=O)(=O)Nc1cnccc1C(=O)Nc1nc(-c2ccccc2)cs1,·,·,18%,·,·,·,USP2 K63 confirm=1.9µM*;Casp6 inh=3
CN(C)c1ccc(C(CNS(=O)(=O)c2ccc(F)cc2)N2CCOCC2)cc1 (stereo unspecified),i,4%,-1%,-1%,i,?,
C=C1CCC2C(C)(C(=O)O)CCCC2(C)C1CCC1=CCOC1=O (stereo unspecified),·,1%[53.3 µM],3%[29.8 µM],·,·,·,
NC1(C(=O)O)CC1,·,7%[53.3 µM],·,·,·,·,
CCCCCCCCCCCCCCCC[N+](C)(C)Cc1ccccc1,i,-13%[53.3 µM],22µM*,·,·,·,
CCCC(N[C@@H](C)C(=O)N1[C@H](C(=O)O)C[C@@H]2CCCC[C@@H]21)C(=O)OCC (stereo partly specified),·,7%,6%[57.5 µM],·,·,·,
Cc1ccc(-c2cc(C(=O)Nc3ccc(-n4cccn4)cc3)c3ccccc3n2)cc1C,·,·,-12%,·,·,·,USP2 K63 confirm=8.6µM*;Casp6 inh=-7
CCc1ccc(NC(=O)CSc2nc(C)c(C(=O)Nc3ccc(Cl)cc3)c(-c3ccc(OC)cc3)c2C#N)cc1,i,-1%,9%,2%,i,i,
O=C(O)c1ccc2c(c1)nc(Nc1cccc(Cl)c1)c1ccncc12,·,?,14µM*!,·,·,·,NNMT inh=?
CN(C)C(=O)Nc1cc(-c2ccccc2)ccc1N(C)C,·,-3%,-3%[57.5 µM],·,·,·,NNMT inh=-8%
CCC1C(=O)N(C)c2cnc(Nc3ccc(C(=O)NC4CCN(C)CC4)cc3OC)nc2N1C1CCCC1 (stereo unspecified),·,-2%,13µM*,·,·,·,NNMT inh=?
CC(C)C[C@H](C(=O)O)c1cc(-c2ccc(C(F)(F)F)cc2)cc(-c2ccc(C(F)(F)F)cc2)c1,·,?,-17%[57.5 µM],·,·,·,
CS(=O)(=O)c1ccc([C@@H](CC2CCCC2)C(=O)Nc2nccs2)cc1,·,·,3%,·,·,·,
Cc1ccc(S(=O)(=O)Nc2cnccc2C(=O)Nc2nc(-c3ccc(-c4ccccc4)cc3)cs2)cc1,·,·,12%,·,·,·,USP2 K63 confirm=1.7µM*;Casp6 inh=-22
COc1c(C)c(C(=O)c2ccc(N)c(C(=O)O)c2)n2ccccc12,·,-23%,-12%[57.5 µM],·,·,·,NNMT inh=-12%
N#Cc1c(-c2ccc(C(F)(F)F)cc2)no[n+]1[O-],·,·,3%,·,·,·,
Cc1ccc(-n2ncc3c(NCCCN4CCOCC4)ncnc32)cc1Cl,i,-14%,?,-1%,i,i,
CC(NCc1ccc(OCc2cccc(F)c2)cc1)C(N)=O (stereo unspecified),·,4%,0%[57.5 µM],·,·,·,
CN(C)C/C=C/C(=O)Nc1cc2c(Nc3ccc(F)c(Cl)c3)ncnc2cc1OC1CCOC1 (stereo unspecified),·,16%,6.3µM*,·,·,·,NNMT inh=?
O=c1cc(-c2ccccc2)oc2ccc(O)cc12,·,-12%,?,·,·,·,
CCCc1cc(C)[nH]c(=O)c1CNC(=O)c1cc(-c2ccnc(N3CCN(C)CC3)c2)cc2c1cnn2C(C)C,·,7%,?,·,·,·,
CCn1c(=O)c2c(nc(/C=C/c3ccc(OC)c(OC)c3)n2C)n(CC)c1=O,·,·,3%,·,·,·,
Cc1ccc(CCNC(=O)c2cc3c(s2)-c2ccccc2OC3)cc1,i,3%,-17%,-4%,i,i,

# Screening data: PubChem BioAssay, National Center for Advancing Translational Sciences (NCATS)
